# IMPase inh: cell-permeable inhibitors of inositol monophosphatase (IMPase); P97697; CHO-M1 cells, IP1 accumulation, HTRF TR-FRET ratio; inhibition (IP1 accumulation), % at 46.1 µM; 120,000 tested, under 10 active; active = well fitted curve in the direction sought with a large enough effect in the signal ratio, not every such curve was filed as active; inconclusive = small, poorly fitted or top-dose-only effect, or a change in a side signal; inactive = no such curve, though single readings can be large or run the other way; the % refers to the signal ratio;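 note: cells stimulated with carbachol in lithium chloride buffer; plate controls were DMSO basal wells for no effect and reference inhibitor wells for full effect; higher means more IMPase inhibition seen as more IP1 and lower FRET ratio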
#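 The IP-One HTRF competitive assay in carbachol-stimulated CHO-M1 cells quantifies cellular IP1. Compounds spanned up to 46 uM final, and activity is expressed as AC50 from concentration-response fits of the ratio and donor data.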
# ALOX12 inhib: 12-hLO (ALOX12) enzyme inhibition; purified 12-hLO, xylenol orange hydroperoxide absorbance; Potency, µM (series often up to 57.1 µM), inactives show at the top dose activity change, negative = inhibition, hits mostly inhibitors; 150,000 compounds, 0.12% hits; note: potency is the fitted concentration of half-maximal effect; % is set by controls: 0 for no effect and ±100 for the full control effect; nearly all actives have a fitted effect of over 55% in size
# Target sequence (P18054 whole entry, looked up): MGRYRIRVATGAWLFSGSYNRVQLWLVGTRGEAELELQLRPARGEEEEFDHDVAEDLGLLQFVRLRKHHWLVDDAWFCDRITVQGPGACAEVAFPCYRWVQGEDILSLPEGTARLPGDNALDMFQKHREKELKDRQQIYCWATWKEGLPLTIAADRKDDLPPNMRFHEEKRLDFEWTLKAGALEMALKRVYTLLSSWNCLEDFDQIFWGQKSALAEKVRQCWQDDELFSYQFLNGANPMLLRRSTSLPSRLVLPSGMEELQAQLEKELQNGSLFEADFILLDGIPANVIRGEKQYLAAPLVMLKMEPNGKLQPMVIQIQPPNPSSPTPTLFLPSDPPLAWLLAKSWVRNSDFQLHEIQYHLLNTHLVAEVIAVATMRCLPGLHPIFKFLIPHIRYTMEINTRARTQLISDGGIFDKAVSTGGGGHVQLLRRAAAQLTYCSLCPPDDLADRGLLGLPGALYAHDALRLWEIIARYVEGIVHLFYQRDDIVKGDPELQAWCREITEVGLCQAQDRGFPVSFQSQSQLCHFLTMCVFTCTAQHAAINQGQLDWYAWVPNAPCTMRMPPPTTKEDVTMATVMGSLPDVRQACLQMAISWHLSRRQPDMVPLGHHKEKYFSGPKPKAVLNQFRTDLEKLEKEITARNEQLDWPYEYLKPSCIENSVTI
#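 150 nM 12hLO, 25 mM Hepes pH 7.0 + 0.01% Triton X-100; cpd preinc 15 min RT; 40 uM arachidonic acid, 30 min RT; Fe-XO 30 min; A573/A405 ratio as read-out.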
# NPSR antagonist: antagonists of human neuropeptide S receptor cAMP signaling. Q6W5P4. CHO-NPSR cells, cAMP TR-FRET, antagonist mode. Potency, µM (doses to about 38.3 µM), inactives show top-dose activity change, negative = inhibition, most hits filed as inhibitors. 220,000 compounds, 1% hits; note: potency is the fitted concentration of half-maximal effect; % is set by controls: 0 for no effect and ±100 for the full control effect; nearly all actives have a fitted effect of over 50% in size
# HttQ103 aggreg: inhibitors of mutant huntingtin aggregate formation in PC12 cells; PC12 HttQ103-GFP aggregates, Acumen cytometry, 40 h; Potency, µM (top dose mostly 46.1 µM), for the others: top-dose activity change, negative = inhibition, actives largely listed as inhibitors; 220,000 compounds, 1.1% hits; AID 1688; note: potency is the fitted concentration of half-maximal effect; % is set by controls: 0 for no effect and ±100 for the full control effect; nearly all actives have a fitted effect of over 60% in size
#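 Inducible Q103 Huntingtin exon 1–GFP PC12 line, 1500 cells/well in phenol red free DMEM with 5% equine and 5% calf serum. Tebufenozide 100 nM induced expression; compounds titrated; aggregates quantified by cytometry.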
# PNC assembly inh: inhibitors of perinucleolar compartment assembly. 140,000 compounds, 3.1% hits. activity change (PNC), negative = inhibition, % at 10 µM. PC3M PTB-GFP, PNC prevalence imaging, 16 h; hits give low values;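 active = readout at or below -70, meaning at least 70% loss of cells showing the perinucleolar compartment, a nuclear body marking cancer cells; inconclusive = readout between -30 and a set limit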;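 note: plate controls were DMSO wells for no effect and camptothecin positive control wells for full effect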
#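 PC3M cells stably expressing PTB-GFP, 750–1000 cells/well, treated 16 h at 37 °C with compound (23 nl of library stock), in duplicate. After paraformaldehyde fixation and Hoechst stain, imaged at 20x; PNC prevalence scored by image analysis.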
# HTT ATP protect: cytoprotection in Huntington HTT-Q103 PC12 cell model. Potency, µM (series often up to 56.4 µM), without a hit: cytoprotection (ATP increase), usual class: activators. PC12 HTT-Q103 induced, cytoprotection, ATP luminescence, 40 h. 230,000 compounds, 0.14% hits. AID 1471; note: potency is the fitted concentration of half-maximal effect; % of control where 0% means no effect; nearly all actives have a fitted effect of over 45% in size
#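 Quantitative HTS on tebufenozide-induced (100 nM) PC12 cells expressing HTTQ103 exon 1–GFP; compounds tested as a concentration series; survival measured via cellular ATP.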
# * = called active by the depositor; ? = inconclusive; nt = no result shown; [ ] = remark or other dose. Hits are enriched below; roughly 3.3% of the tested compounds scored in any of these assays. Unless noted, calls come from the whole dose curve; as a rule, active = well fitted curve in the direction sought with a large enough effect; inconclusive = small, poorly fitted or top-dose-only effect, or another doubt; inactive = no such curve, though single readings can be large; an effect the other way counts as inactive or inconclusive.
SMILES,IMPase inh,ALOX12 inhib,NPSR antagonist,HttQ103 aggreg,PNC assembly inh,HTT ATP protect
COC(=O)Nc1nc(-c2ccccc2)c(C(=O)c2ccccc2)s1,2,-3%,?,?,-98*,-83%[10 µM]
O=C(NN1C(=O)C2C(c3ccccc3)C=CC(c3ccccc3)C2C1=O)c1ccncc1 (stereo not drawn),nt,nt,-20%,2%,nt,-38%
CN(C)c1ncc2nc(CCc3ccccc3)c(=O)n(Cc3cccs3)c2n1,nt,nt,nt,nt,nt,-49%
O=C(CSc1nnc(-c2ccco2)n1Cc1ccco1)NCc1ccccc1,2,3%,-1%[46.1 µM],24%,-94*,7%
Cc1cc(OCC(=O)NC(Cc2c[nH]c3ccccc23)C(=O)O)ccc1Cl (stereo not drawn),-1,nt,nt,nt,nt,nt
CCOc1ccccc1N1CSC2=C(C#N)C(c3c(OC)ccc4ccccc34)CC(=O)N2C1 (stereo not drawn),3,?,-11%[46.1 µM],-8%,-106*,-21%
Cc1nn(-c2ccccn2)c(C)c1Oc1ccccc1O,9,7%,-22%[46.1 µM],8%,-21,-9%
O=C(N/N=C/c1cccc(O)c1)c1ccc(COc2ccccc2Br)cc1,nt,-13%,-8%,-9%,-124*,nt
CC(=O)N(Cc1ccc(F)cc1)C1=C(NCc2ccccc2)C(=O)c2ccccc2C1=O,11,-13%,?,8.9µM*,-12,-98%
O=C(/C=C/Nc1ccc(Br)cc1F)c1ccccc1,nt,-4%,-2%,4%,-18,nt
O=C(Nc1ccc(Oc2cccnc2)cc1)c1ccccc1Cl,-8,-2%,21%[46.1 µM],11µM*,?,nt
CCOC(=O)c1cnc(-n2nc(C)cc2C)nc1Nc1ccc(C)cc1,16,5%,1.3µM*,6%,5,28%[10 µM]
Cc1ccc(N/C(N)=N/c2nc3c(c(=O)[nH]2)CCCC3)c(C)c1,0,8%,-13%[46.1 µM],8%,25,13%
CC(C)=CCn1cnc2c1C(NOCc1ccccc1)=NCN2,nt,nt,nt,nt,nt,-36%
O=C=Nc1ccc(Cc2ccc(N=C=O)cc2)cc1,nt,0%,nt,nt,nt,-6%
O=C(CN1C(=O)c2cccc3cccc1c23)Nc1ccccc1Br,-2,nt,nt,nt,nt,nt
CCN(CC)CCCNC(=S)N1CCn2c(nc3ccccc32)C1,nt,-3%,24%,-16%,-116*,-22%[10 µM]
CCCCCCOc1ccc(N2C(=O)CC(S/C(N)=N/N=C(\C)c3cccs3)C2=O)cc1 (stereo not drawn),9,-7%,-7%[46.1 µM],-1%,?,0.79µM*
Cc1ccc(Nc2cc(-n3cccn3)ncn2)c(C)c1,-4,0%,-17%[46.1 µM],2%[9.22 µM],0,-4%
O=C(O)/C=C\C(=O)Nc1ccccc1F,0,3%,15%,10%,-119*,23%[10 µM]
CC(C)NC(=O)NC(=O)COC(=O)c1ccccc1F,-11,0%,-4%[46.1 µM],?,-115*,14%[10 µM]
CCSc1nnc(NC(=O)c2cccc(OCc3c(C)noc3C)c2)s1,5,0%,-27%[46.1 µM],-17%,-111*,-19%[10 µM]
CC(=O)N=C(N)Sc1nc2ccccc2[nH]1,-9,3%,-9%[46.1 µM],-21%,-100*,-6%[10 µM]
N#Cc1cccc(NC(=O)N2CCCC3(CCN(C(=O)c4cccc(F)c4)CC3)C2)c1,nt,3%,nt,nt,nt,-27%
Cn1cc(SCC(=O)N2CCOCC2)c2ccccc21,7,5%,2%[46.1 µM],-16%,-108*,0%[10 µM]
COc1cc(NC(=S)N2CCN(c3ccccn3)CC2)cc(OC)c1OC,nt,nt,6%,5%,nt,-8%
COc1cc2c(cc1OC)C(c1ccc(-c3ccccc3Cl)o1)=NCC2,15,-7%,?,?,8,-40%
COc1cc([C@@H]2c3cc4c(cc3[C@@H](O)[C@H]3COC(=O)[C@H]23)OCO4)cc(OC)c1O[Si](C)(C)C(C)(C)C,nt,nt,10µM*,-8%[9.22 µM],nt,14%[10 µM]
O=c1c2ccccc2oc2nc(-c3ccco3)n(CCc3ccccc3)c(=O)c12,-2,-5%,-7%[46.1 µM],11%,-100*,0%
CCC(C)OC(=O)c1cc(C)nc2c(Br)cc(Br)cc12 (stereo not drawn),-21,2%,14%[46.1 µM],-13%,-100*,4%[10 µM]

# Assay outcomes as filed in PubChem BioAssay.
